# ADAM17 inh: inhibits human ADAM17 | recombinant ADAM17, EDANS/DABCYL FRET peptide cleavage | inhibition, % at 6.95 µM | 370,000 compounds, 0.83% hits;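 active means inhibition above the mean of compounds lying between control limits plus 3 SD, set per campaign, cut at about 8.5% in these data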;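 further: 0% = DMSO-only wells as the low control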
# GRIN3A LBD mod: NR3A (human) ligand-binding domain modulation. AID 1259313. NR3A LBD differential scanning fluorimetry, Tm shift; 0% = protein alone, 100% = glycine-bound protein. Tm shift relative to glycine control, % at 25 µM. 340,000 compounds, 2.5% hits;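 active means melting temperature shift of at least 10% of the positive control shift, at one fixed dose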
# aDG glyco up: increases alpha dystroglycan glycosylation; Pro5-aDG cells, alpha-DG glycosylation AlphaScreen (IIH6); 0% Pro5, 100% B10-LARGE cell signal; activation, % at 10 µM; 360,000 compounds, 0.22% hits; AID 624168;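 active means activation of at least 8% versus controls, or a plate z-score of at least 8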;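 further: Pro5 are CHO cells carrying HIG-tagged alpha-DG that lacks glycosylation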
# ADAM10 inh: ADAM10 inhibition, QFRET primary screen; O14672; recombinant ADAM10, EDANS/DABCYL FRET peptide cleavage, 3 h; inhibition, % at 7 µM; 370,000 compounds, 0.62% hits;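 active means inhibition above a per-campaign cutoff equal to the mean of compounds falling between control-based bounds plus 3 SD, cut at about 20% in these data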;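 further: 0% = DMSO wells while the 100% control is not disclosed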
# FAS-TE inh: FAS thioesterase (human) inhibition | AID 602261 | P49327 | recombinant FAS-TE, OMFH fluorogenic substrate, fluorescence endpoint | 360,000 compounds, 0.67% hits | inhibition, % at 15 µM;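 active means compounds whose normalised, plate-corrected inhibition of enzyme fluorescence in the single-dose primary screen is 50% or more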;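 further: 0% = DMSO with enzyme and 100% = substrate without enzyme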
# Starred values were filed as active, the others as inactive; i = inactive; . = not tested or not shown. Sampled rows, rich in hits. Any-hit rate of the full collection: about 4%.
SMILES,ADAM17 inh,GRIN3A LBD mod,aDG glyco up,ADAM10 inh,FAS-TE inh
COc1cccc(C(=O)Nc2cc(C(=O)NCc3ccc(C)cc3)ccc2N2CCC3(CC2)CC(c2ccccc2)=NO3)c1,1,-4,0,-3,43
Cc1ccnc(Nc2nc(-c3ccc(O)c(O)c3)cs2)c1,3,39*,0,14,6
CCCCCc1c(-c2ccccc2F)ncn1CCc1ccccc1OC,4,.,3,19,27
Cc1noc(-c2ccc(C(F)(F)F)cc2)c1NC(=O)Nc1ccc(Cl)cc1,1,30*,0,2,1
O=C(NCc1ccco1)C12CN(Cc3ccccc3)CC1C(c1ccc([N+](=O)[O-])cc1)=NO2 (configuration not stated),1,-1,0,8,14
CCn1cc(CNC(=O)c2cc(Cl)ccc2OC)c(C)n1,3,1,0,-3,-4
NS(=O)(=O)c1ccc(Nc2ccc3cc(S(=O)(=O)N4CCCCC4)ccc3n2)cc1,-364,37*,0,i,42
O=C(CCNC(=O)c1ccccc1Cl)NN=Cc1ccccc1[N+](=O)[O-],-11,0,0,-10,0
CCOC(=O)c1cnc(SCC)[nH]c1=O,0,0,0,8,-4
O=C1CC(c2cccc(Cl)c2)c2cc3c(cc2N1)CCC3 (configuration not stated),7,-47,0,5,20
O=C(NCc1csc2ccc(Cl)cc12)Nc1ccccc1,3,23*,0,6,2
CCOC(=O)c1c(N2C(=O)CC(Sc3ccccc3C(=O)O)C2=O)sc(C)c1C (configuration not stated),-5,1,0,-9,-2
COc1cc([N+](=O)[O-])ccc1NC(=S)NCc1ccccn1,-3,3,0,-6,-3
O=C(N/N=C/c1cccs1)c1cc(-c2ccc(Cl)s2)[nH]n1,1,33*,0,0,0
CC1Cc2nc(SCC(=O)NCc3ccccc3)n(Cc3ccccc3)c(=O)c2S1 (configuration not stated),2,-4,0,1,12
O=C(O)c1ccc(NC(=O)c2cccc(NC(=O)c3cccs3)c2)cc1,.,-10,0,.,-4
C[C@@]12C(=O)Nc3ccc(Cl)cc3C(=O)N1[C@H]1c3ccccc3OC[C@@H]1[C@@H]2c1ccccc1,.,-5,0,.,83*
CN1C(=O)c2ccc(C(=O)Nc3ccccc3O)cc2C1=O,-4,-7,0,-4,-3
COc1cc2nc(SCc3ccc(Cl)cc3Cl)n(Cc3cccs3)c(=N)c2cc1OC,0,22*,0,5,30
COc1ccccc1C(=O)Nc1nnc(SCC(=O)Nc2ccc3c(c2)oc2ccccc23)s1,1,-4,0,7,7
O=C(CSc1nnc(-c2ccc3c(c2)OCO3)n1-c1ccccc1)c1ccccc1,1,16*,0,-3,-4
CN1CCN(c2ccccc2NC(=O)c2ccc([N+](=O)[O-])o2)CC1,.,-1,2,.,-4
COc1ccc(C2CC(=O)C(c3ccc(C(N)=O)cc3)=CN2Cc2ccccc2)cc1 (configuration not stated),-4,.,.,-22,.
O=C(Nc1ccc(-c2nc3ccccc3[nH]2)cc1)c1ccc(N2C(=O)CCC2=O)cc1,0,24*,0,-4,-6
O=C(N/N=C/c1cc(Br)cs1)c1c[nH]c2ccccc12,0,38*,0,-3,16
SMILES,ADAM17 inh,GRIN3A LBD mod,aDG glyco up,ADAM10 inh,FAS-TE inh
O=C(Nc1ccc(Cl)cc1)Nc1nnc(CSCc2ccc(Cl)cc2)s1,3,24*,0,1,5
CCN(CC)c1ccc(C=C2C(=O)OC3(CCCCC3)OC2=O)cc1,-1,18*,0,-11,-6
CCOC(=O)c1c(-c2ccccc2)csc1NC(=O)CSc1nnnn1C,1,4,-1,4,24
CCOc1ccc(NC(=O)c2ccccc2NC(=O)CNC2CCCC(C)C2C)cc1 (configuration not stated),0,13*,1,5,16
Cc1ccc(S(=O)(=O)N(C)CC(=O)OCC(=O)N2CCCC2=O)cc1,-2,-1,0,-2,-3
COCc1[nH]nc2c1C(c1ccc(C)cc1)N(c1ccc(OC)cc1)C2=O (configuration not stated),-4,.,.,-4,.
CC(C)=CCCC(C)c1cc(C(=O)NCCc2ccc(O)cc2)c(N)s1 (configuration not stated),-2,.,0,-7,.
Cc1cccc(N2C(S)=C(C#N)C(=O)NC23CCCCC3)c1,-2,16*,0,-4,-5
CCN(CC)S(=O)(=O)c1cccc(C(=O)Nc2cc3oc4ccccc4c3cc2OC)c1,-1,22*,0,-7,32
CC(C)[C@H](NC(=O)c1ccccc1F)C(=O)NC1CCCCC1,-4,-3,0,-8,-7
O=CNCc1nc2ccccc2n1CCc1ccccc1,1,0,0,7,-3
CCOC(=O)N1CCN(C(=O)c2ccc(S(=O)(=O)Nc3ccccc3)cc2)CC1,4,-1,0,-17,-9
COc1ccc(/C=N/NC(=O)c2ccccc2OC)cc1COc1ccccc1[N+](=O)[O-],1,-4,0,5,25
Cc1cccc(NC(=O)c2nc[nH]c2C(=O)NCCCCNC(=O)c2[nH]cnc2C(=O)Nc2cccc(C)c2)c1,-1,13*,0,5,-1
COC(=O)[C@@]12C[C@@H](CC(=O)NCc3ccc(OC)c(OC)c3)C(=O)N(CCc3ccc(OC)c(OC)c3)C1=CCC(C)(C)C2,0,.,1,-15,.
O=C(O)c1ccc(NS(=O)(=O)c2ccc(N3CCCC3)c([N+](=O)[O-])c2)cc1,-3,10*,0,-4,-5
CC(Sc1nc(N)cc(=O)[nH]1)C(=O)Nc1nc2c(s1)CCCC2 (configuration not stated),-2,-1,0,-5,-2
Cc1cc(C(=O)N/N=C/c2c[nH]c3ccccc23)cs1,-2,27*,0,1,-7
Cc1ccc(-c2[nH]nc3c2C(c2ccsc2)C(C#N)=C(N)O3)cc1 (configuration not stated),-4,12*,0,-2,-2
COc1cccc(-c2nn(-c3ccc(C)cc3)cc2C(=O)N(C)CC(=O)Nc2cccc(F)c2)c1,8,13*,0,20,27
Cc1cc(C)cc(N2C(=O)CC(N3CCOCC3)C2=O)c1 (configuration not stated),-2,11*,0,-4,-8
Cc1cc(C)c(C#N)c(SCCS(=O)(=O)Cc2ccc(Cl)cc2)n1,-7,18*,0,-10,24
C/C(=N\Nc1nc(N)cc(Cl)n1)c1ccc(Cl)c(Cl)c1,-2,18*,1,-3,1
COc1ccc(-c2nc3ccc([N+](=O)[O-])cc3[nH]2)cc1,3,29*,0,3,16
Cc1ccc(S(=O)(=O)N(C)Cc2cc3cc(C)ccc3[nH]c2=O)cc1,-6,1,-1,-29,2
Cc1ccc(NC(=O)c2cc3ccccc3oc2=N)cc1,4,-1,0,-3,-3
Cc1cccc(NC(=O)CSCc2cc(=O)n3nc(C4CC4)sc3n2)c1,-1,-1,0,-4,-9
NNC(=O)CSc1ncc(-c2ccccc2)[nH]1,-4,-1,1,-6,-5
O=C(O)CCCCCN1C(=O)/C(=C/c2cn(-c3ccccc3)nc2-c2cccs2)SC1=S,3,20*,0,8,-45
Cc1ccc(CNC(=O)c2nc3nc(C)cc(C)n3n2)cc1,-5,0,0,11,-8
